Our source for the Potency and activity change, negative = inhibition values is PubChem BioAssay AID1733 (National Center for Advancing Translational Sciences (NCATS), 2009).

Inconclusive results are not listed. A call without a number means that no potency is given here. A number with no mark means an inactive call. Calls of active or inactive are those of the source. Calls come from the whole dose curve; as a rule, active = well fitted inhibition curve with a large enough effect; inconclusive = small, poorly fitted or top-dose-only effect; inactive = flat fitted curve, though single readings scatter.

Chain of Luciferin 4-monooxygenase (Photinus pyralis) (P08659 whole entry, looked up, canonical isoform): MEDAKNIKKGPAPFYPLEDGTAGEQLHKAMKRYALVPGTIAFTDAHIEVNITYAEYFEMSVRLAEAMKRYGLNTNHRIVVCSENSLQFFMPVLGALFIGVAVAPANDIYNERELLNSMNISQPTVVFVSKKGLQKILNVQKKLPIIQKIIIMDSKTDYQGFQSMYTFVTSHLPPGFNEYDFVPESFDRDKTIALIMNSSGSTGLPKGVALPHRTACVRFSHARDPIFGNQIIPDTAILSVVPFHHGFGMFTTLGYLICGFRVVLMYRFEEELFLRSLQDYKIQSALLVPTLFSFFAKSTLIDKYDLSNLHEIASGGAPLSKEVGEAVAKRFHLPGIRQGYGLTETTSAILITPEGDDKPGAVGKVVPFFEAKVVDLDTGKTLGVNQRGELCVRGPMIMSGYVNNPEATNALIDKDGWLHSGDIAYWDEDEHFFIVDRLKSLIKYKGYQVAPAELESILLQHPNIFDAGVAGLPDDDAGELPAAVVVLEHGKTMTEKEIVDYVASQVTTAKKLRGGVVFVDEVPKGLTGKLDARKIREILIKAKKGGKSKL

The experiment addresses Luciferin 4-monooxygenase (Photinus pyralis) (UniProt P08659). Briefly: Counterscreen Assay for Enhancers of SMN2 Splice Variant Expression: Interaction with Luciferase Reporter. To be noted: purified firefly luciferase, luminescence, 5 min; series mostly up to 40.3 µM. The text has this: NIH Chemical Genomics Center [NCGC] NIH Molecular Libraries Probe Production centers Network [MLPCN] MLPCN Grant: R03 MH084179-01 Assay Submitter (PI): Elliot Androphy NCGC Assay Overview: Spinal muscular atrophy (SMA) is caused by insufficient levels of the survival motor neuron protein SMN. The SMN locus on chromosome 5q13 contains two inverted copies of SMN called SMN1 and SMN2 which are 99% identical at the amino acid level. SMN1 is a fully functional protein and SMN2 skips exon 7 90% of the time. Skipping of exon 7 produces non-functional protein product. 10% of the SMN2 protein includes exon 7 and is fully functional. In the SMA disease state, mutations in the SMN1 locus are the cause of the disease state. Because only 10% of SMN2 is of the fully functional form, it is not sufficient to overcome the deficiency produced by the loss of the SMN1 product. A therapy that either increases the amount of SMN2 product made increases the inclusion of exon 7 has been proposed for the treatment of SMA. We have designed an assay to identify small molecules that can increase the amount of functional SMN2 product by appending a luciferase reporter gene after the native SMN2 gene, such that inclusion of exon 7 in the expressed product places the luciferase sequence in frame, thus generating functional luciferase enzyme. One potential source of false positives in the primary screening assay is stabilization of the reporter luciferase via direct binding. This assay attempts to identify such compounds by screening directly for luciferase activity in the absence of the cellular system.
NCGC Assay Protocol Summary: The primary screen utilizes a luciferase reporter gene assay, combining the promoter and splicing based cassettes in tandem with the major portion of the native SMN1 cDNA, and then transfected into HEK293 cells. Compounds that modulate luciferase signal presumably modulate expression of […]. In this assay, we utilize purified firefly luciferase in lieu of a cellular reporter to identify compounds interacting directly with luciferase in the primary screen. Sequence, Parameter, Value, Description (1) Reagent, 2.5 uL, Enzyme in buffer (note A) (2) Compound, 23 nL, From stock solutions (3) Time, 5 minutes, Room temp (4) Reagent#2.5 ul, Luciferase detection reagent (note B) (5) Detector, 1 sec integrate, Luminescent read on Viewlux (note C) Sigma enzyme (1 mg) considered to be MW 61,000 diluted in 357 ul assay buffer to 50 uM stock. A - Enzyme and buffer consists of 50 mM Tris-acetate pH 7.6, 10 mM Mg acetate 0.05% BSA, 0.01% Tween and 5 nM firefly luciferase B - Detection reagent = britelite plus diluted 1:10 in PBS C - Viewlux settings were 1 second integration medium sensitivity Keywords: Spinal muscular atrophy, SMA, SMN2, high throughput screening, MLSMR, MLPCN, NIH Roadmap, qHTS and NCGC
As for `FC(F)(F)c1cccc(-c2nnc(-c3ccccc3)c(N3CCOCC3)n2)c1`, the Potency entry is “inactive”.

As to `COc1c(C)c2c(c(O)c1C/C=C(\C)CCC(=O)O)C(=O)OC2`, the Potency result was “inactive”.

As for `Cc1ccc(-c2csc(N3CCC(NS(=O)(=O)c4ccc5c(c4)OCCO5)CC3)n2)cc1`, the Potency entry is “inactive”.

In the case of `Brc1ccc(-c2nnc(-c3ccccc3)c(N3CCSCC3)n2)cc1`, the Potency was 10 µM (active).

As to `c1ccc(-c2nnc(-c3ccccc3)c(-c3c[nH]c4ccccc34)n2)cc1`, the Potency result is “inactive”.

As for `Nn1c(SCC(=O)NCCC2=CCCCC2)nnc1C1CCCCC1`, the activity change, negative = inhibition was 2.17% [at 48.7 pM].

With `Cc1[nH]c2ccccc2c1-c1nc(-c2ccc(Cl)cc2)nnc1-c1ccccc1`, the Potency entry was “inactive”.

On to `Cc1oncc1C(=O)Nc1ccc(C(F)(F)F)cc1`, for which the Potency was 0.891 µM (active).

Consider `CCCCOC(C)n1cc(F)c(=O)[nH]c1=O` (centres undefined), for which the Potency result is “inactive”.

With `COc1ccc(-c2csc(N3CCC(C(N)=O)(N4CCCCC4)CC3)n2)cc1`, the Potency result was “inactive”.

For the compound `Cc1ccc(-c2nnc(-c3ccccc3)c(N3CCOCC3)n2)cc1`, the Potency entry was “inactive”.

Regarding `CN(C)CCCN(C(=O)c1cccs1)c1nc(-c2ccccc2)cs1`, the Potency result is “inactive”.

With `O=C(NCCCNCCCNC(=O)c1ccccn1)c1ccccn1`, the activity change, negative = inhibition was -6.78% [at 48.7 pM].

Take `COc1ccc(-c2csc(N3CCC(c4ccccc4)CC3)n2)cc1`: the Potency result was “inactive”.

Turning to `OCCCNc1nc(-c2ccc(Cl)cc2)nnc1-c1ccc(Br)cc1`, the Potency result was “inactive”.

`CC1CN(c2nc(-c3ccc(Br)cc3)nnc2-c2ccccc2)CC(C)N1` (centres undefined): the Potency result was “inactive”.

As for `Cc1ccc(C2c3c(oc4ccccc4c3=O)C(=O)N2CCCN2CCOCC2)o1` (centres undefined), the Potency was 12.6 µM (active).

`C#CCn1c(S(=O)(=O)Cc2ccccc2Cl)nc(-c2ccccc2)c1-c1ccccc1`: the activity change, negative = inhibition was 12% [at 48.7 pM].

Turning to `O=C(NCCc1cn2ccsc2n1)c1cccs1`, the activity change, negative = inhibition is -9.66% [at 48.7 pM].

In the case of `Cc1ccc(-c2nnc(-c3ccccc3)c(-c3ccccc3)n2)cc1`, the Potency entry was “inactive”.

Consider `O=C(Nc1cccnc1)/C(N=Nc1c(Cl)cccc1Cl)=C(\O)c1ccccc1`, for which the activity change, negative = inhibition was -9.05% [at 48.7 pM].

`O=C(O)c1cccc(COc2ccc(CO)cc2Cl)c1`: the Potency is 7.08 µM (active).

On to `NC(=O)N1c2ccccc2C=Cc2ccccc21`, for which the Potency entry was “inactive”.

Regarding `O=c1cc(N2CCN(c3cccc(Cl)c3)CC2)[nH]c(=O)n1C1CCCCC1`, the activity change, negative = inhibition was -4.08% [at 48.7 pM].
